# In PubChem BioAssay (NCI):
# Compounds without any hit were thinned out: in the full panel of roughly 83,000, 20% have a hit.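 Cell lines were cultured in 96-well plates, exposed to a single compound concentration, and assessed for percent growth 48 hours later.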 Unmarked numbers belong to inactive results. The source made the active and inactive calls. Rule for the calls: active = growth percent below 10; inactive = the rest.
# Key:
# Assay in all cases: NCI-60 one-dose screen, 48 h (100 = growth as untreated, 0 = no growth, -100 = all killed)
# Conditions in all cases: 10 µM unless noted
# NCI-H23 lung = test system: NCI-H23 lung
# NCI-H226 lung = test system: NCI-H226 lung
# NCI-H322M lung = test system: NCI-H322M lung
# HOP-62 NSCLC = test system: HOP-62 NSCLC
# NCI-H460 lung = test system: NCI-H460 lung
# HOP-92 NSCLC = test system: HOP-92 NSCLC
# NCI-H522 lung = test system: NCI-H522 lung
# A549/ATCC NSCLC = test system: A549/ATCC NSCLC
# 786-0 renal = test system: 786-0 renal
# COLO 205 colon = test system: COLO 205 colon
# DU-145 prostate = test system: DU-145 prostate
# K-562 leukemia = test system: K-562 leukemia
# MALME-3M melanoma = test system: MALME-3M melanoma
# MDA-MB-231 breast = test system: MDA-MB-231 breast
# RXF 393 renal = test system: RXF 393 renal
# SF-268 CNS = test system: SF-268 CNS
# SF-295 CNS = test system: SF-295 CNS
# SF-539 CNS = test system: SF-539 CNS
# UACC-257 melanoma = test system: UACC-257 melanoma
# M14 melanoma = test system: M14 melanoma
Compound,growth (NCI-H23 lung) [%],growth (NCI-H226 lung) [%],growth (NCI-H322M lung) [%],growth (HOP-62 NSCLC),growth (NCI-H460 lung),growth (HOP-92 NSCLC),growth (NCI-H522 lung),growth (A549/ATCC NSCLC),growth (786-0 renal) [%],growth (COLO 205 colon),growth (DU-145 prostate),growth (K-562 leukemia),growth (MALME-3M melanoma),growth (MDA-MB-231 breast),growth (RXF 393 renal),growth (SF-268 CNS) [%],growth (SF-295 CNS),growth (SF-539 CNS),growth (UACC-257 melanoma) [%],growth (M14 melanoma)
C/C(=C\c1ccn(-c2ccccc2N)n1)[C@@H]1C[C@@H]2O[C@]2(C)CCC[C@H](C)[C@H](O)[C@@H](C)C(=O)C(C)(C)[C@@H](O)CC(=O)O1,20.4,33.8,16.6,41.7%,14.9%,77.4%,11.7%,24.8%,17.8,-4.12% (active),-17.8% (active),14.6%,41.7%,21.9%,-3.76% (active),30.3,13.8%,-12% (active),62.3,2.49% (active)
COc1ccc(/C=C\c2cc(OC)c(OC)c(OC)c2)c(NS(=O)(=O)c2ccc(C)cc2)c1O,23.2,33.9,43.6,80.7%,6.42% (active),44.4%,-17.3% (active),26.6%,18.8,-15.5% (active),-14.4% (active),17.6%,92.2%,14.8%,32.5%,19.4,16.9%,1.5% (active),66.7,9.2% (active)
C=CC[PH+](c1ccccc1)c1ccccc1.C=CC[PH+](c1ccccc1)c1ccccc1.[Cl][Pt][Cl],58.8,73.9,101,95.8%,91.9%,16%,9.41% (active),88.2%,49.7,22.2%,71.7%,0.456% (active),-26.4% (active),41.8%,-16.6% (active),95.5,89.8%,68%,80,51.9%
COc1ccc(S(=O)(=O)N(Cc2ccc3c(c2)C=CC(C)(C)O3)c2ccccc2)cc1OC,47.6,55.4,102,87.1%,76.7%,88.2%,61.5%,79.1%,87.1,64.7%,96.6%,63.2%,83.4%,96.6%,77.2%,87.4,70.6%,97.3%,61.9,87.6%
CC(=O)O[C@H](C[C@H](C(C)C)N(C)C(=O)[C@@H](NC(=O)[C@H]1CCCCN1C)C(C)C)c1cccc(C(=O)N[C@@H](Cc2ccccc2)C[C@H](C)C(=O)O)n1,32.6,61.6,40.7,23%,4.27% (active),54.5%,-12.7% (active),8.55% (active),13.6,-64% (active),0.44% (active),7.66% (active),74.3%,11.8%,34.5%,23.1,5.65% (active),-2.97% (active),48.4,1.68% (active)
COC(=O)[C@H](Cc1ccccc1)NNC(=O)c1csc([C@@H](C[C@H](C(C)C)N(C)C(=O)[C@@H](NC(=O)[C@H]2CCCCN2C)C2CC2)OC(C)=O)n1,29.2,36.5,46.7,8.12% (active),3.02% (active),3.84% (active),-19.2% (active),15.3%,11.9,-60.3% (active),6.55% (active),1.75% (active),71%,3.27% (active),76.4%,22.5,-5.26% (active),-15.4% (active),58,2.43% (active)
COc1cc(C=Nc2cccc(C(=O)O)c2)ccc1N(CCCl)CCCl,103,92.7,100,118%,75.4%,101%,-3.21% (active),96.6%,105,67.1%,111%,101%,84.4%,106%,99.4%,113,98.3%,102%,85.1,104%
CC1[C@H](C)OC(=O)CC(O)CC(O)CC(O)CCC(O)C(O)C[C@]2(O)CC(O)C(C(=O)O)C(CC(OC3O[C@H](C)[C@@H](O)[C@H](N)[C@@H]3O)/C=C/C=C/C=C/C=C/CC/C=C/C=C/[C@H](C)[C@H]1O)O2 (stereo not given in full),90.8,99.1,105,105%,103%,101%,114%,97.8%,105,93.7%,96.7%,111%,99.3%,92.9%,107%,109,102%,96.1%,101,98.6%
